Source: PubChem BioAssay AID1159580 (chemical genetic matrix, 2015)
Several values for one entry are separate records, joined by “and”; a condition that tells them apart may be missing. Equal values may be shown once. About 2,000 (36%) of roughly 5,500 compounds were called active. Not shown: some 18% with an inconclusive outcome. Rule as the data show it: active = normalized growth mostly below about 0.91 (no sharp cut-off); inconclusive = no clear call, values can overlap the other calls; inactive = mostly above about 0.92. This is one part of the list.

Test: chemical genetic growth profiling, strain panel (AID 1159580);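 also: tested at 20 µM; growth read once vehicle control cultures reached saturation at 30 °C; 1 = growth at the plate median or of vehicle wells; lower values mean less growth of the strain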
Conditions: S. cerevisiae deletion strains, growth OD

Measured: normalized growth

CCCCCCCCNC(C)C(O)c1ccc(SC(C)C)cc1 (stereo not drawn)
inactive: locus YHR079C, strain IRE1, stronger effect = lower value 0.911 | locus YIL125W, strain kgd1, stronger effect = lower value 1 | locus YJR066W, strain TOR1, stronger effect = lower value 0.885
0.0483 (active) and 0.892 (inactive): locus YHR030C, strain SLT2, stronger effect = lower value
active: locus YAL021C, strain ccr4, stronger effect = lower value 0.0594 | locus YAL026C, strain drs2, stronger effect = lower value 0.0595 | locus YAL030W, strain snc1, stronger effect = lower value 0.0546 | locus YBL061C, strain skt5, stronger effect = lower value 0.0571 | locus YBR009C, strain hhf1, stronger effect = lower value 0.0563 | locus YBR021W, strain FUR4, stronger effect = lower value 0.0834 | locus YBR023C, strain chs3, stronger effect = lower value 0.0584 | locus YBR171W, strain sec66, stronger effect = lower value 0.0741 | locus YBR229C, strain ROT2, stronger effect = lower value 0.0441 | locus YBR231C, strain swc5, stronger effect = lower value 0.0585 | locus YBR279W, strain paf1, stronger effect = lower value 0.0682 | locus YCL011C, strain gbp2, stronger effect = lower value 0.055 | locus YCL016C, strain dcc1, stronger effect = lower value 0.0618 | locus YCL029C, strain bik1, stronger effect = lower value 0.0564 | locus YCL069W, strain vba3, stronger effect = lower value 0.0585 | locus YCR088W, strain abp1, stronger effect = lower value 0.0581 | locus YDL005C, strain med2, stronger effect = lower value 0.0745 | locus YDL035C, strain GPR1, stronger effect = lower value 0.0475 | locus YDL040C, strain nat1, stronger effect = lower value 0.0579 | locus YDL074C, strain BRE1, stronger effect = lower value 0.0735 | locus YDL101C, strain DUN1, stronger effect = lower value 0.0522 | locus YDL134C, strain PPH21, stronger effect = lower value 0.047 | locus YDL185W, strain tfp1, stronger effect = lower value 0.262 | locus YDL192W, strain arf1, stronger effect = lower value 0.0576 | locus YDR001C, strain nth1, stronger effect = lower value 0.06 | locus YDR069C, strain doa4, stronger effect = lower value 0.0584 | locus YDR101C, strain arx1, stronger effect = lower value 0.0541 | locus YDR137W, strain rgp1, stronger effect = lower value 0.0948 | locus YDR150W, strain NUM1, stronger effect = lower value 0.0542 | locus YDR159W, strain sac3, stronger effect = lower value 0.0734 | locus YDR162C, strain NBP2, stronger effect = lower value 0.0459 | locus YDR195W, strain ref2 0.0984 | locus YDR297W, strain sur2, stronger effect = lower value 0.0553 | locus YDR318W, strain mcm21, stronger effect = lower value 0.0585 | locus YDR334W, strain swr1, stronger effect = lower value 0.0597 | locus YDR335W, strain msn5, stronger effect = lower value 0.0583 | locus YDR388W, stronger effect = lower value 0.054 | locus YDR392W, strain spt3, stronger effect = lower value 0.0655 | locus YDR502C, strain sam2, stronger effect = lower value 0.056 | locus YEL003W, strain gim4, stronger effect = lower value 0.0594 | locus YEL037C, strain rad23, stronger effect = lower value 0.0554 | locus YEL061C, strain CIN8 (second series), stronger effect = lower value 0.0597 | locus YEL061C, strain CIN8, stronger effect = lower value 0.0482 | locus YER015W, strain faa2, stronger effect = lower value 0.0595 | locus YER016W, strain bim1, stronger effect = lower value 0.0591 | locus YER110C, stronger effect = lower value 0.0696 | locus YER111C, strain swi4, stronger effect = lower value 0.0814 | locus YER155C, strain BEM2 (second series), stronger effect = lower value 0.0808 | locus YER155C, strain BEM2, stronger effect = lower value 0.0577 | locus YER167W, strain BCK2, stronger effect = lower value 0.0469 | locus YFR010W, strain ubp6, stronger effect = lower value 0.0616 | locus YGL078C, strain dbp3, stronger effect = lower value 0.902 | locus YGL086W, strain mad1, stronger effect = lower value 0.0521 | locus YGL167C, strain pmr1, stronger effect = lower value 0.077 | locus YGL173C, strain kem1, stronger effect = lower value 0.0661 | locus YGL227W, strain vid30, stronger effect = lower value 0.06 | locus YGL240W, strain doc1, stronger effect = lower value 0.0665 | locus YGL248W, strain PDE1, stronger effect = lower value 0.0436 | locus YGL253W, strain hxk2, stronger effect = lower value 0.0517 | locus YGR135W, strain pre9, stronger effect = lower value 0.0567 | locus YGR252W, strain gcn5, stronger effect = lower value 0.109 | locus YHR013C, strain ard1, stronger effect = lower value 0.0967 | locus YHR027C, strain rpn1, stronger effect = lower value 0.0609 | locus YHR079C, strain IRE1 (second series), stronger effect = lower value 0.0545 | locus YHR094C, strain hxt1, stronger effect = lower value 0.0553 | locus YHR129C, strain ARP1, stronger effect = lower value 0.0538 | locus YHR142W, strain chs7, stronger effect = lower value 0.0639 | locus YHR200W, strain rpn10, stronger effect = lower value 0.0572 | locus YIL066C, strain RNR3, stronger effect = lower value 0.0459 | locus YIL073C, strain SPO22, stronger effect = lower value 0.102 | locus YIR030C, strain dcg1, stronger effect = lower value 0.0568 | locus YJL092W, strain hpr5, stronger effect = lower value 0.0567 | locus YJL095W, strain BCK1 (second series), stronger effect = lower value 0.0551 | locus YJL095W, strain BCK1, stronger effect = lower value 0.0554 and 0.787 | locus YJL115W, strain asf1, stronger effect = lower value 0.069 | locus YJL129C, strain trk1, stronger effect = lower value 0.0791 | locus YJL134W, strain LCB3, stronger effect = lower value 0.0468 | locus YJL154C, strain vps35, stronger effect = lower value 0.0585 | locus YJL164C, strain tpk1, stronger effect = lower value 0.0551 | locus YJL166W, strain qcr8, stronger effect = lower value 0.0569 | locus YJL168C, strain set2, stronger effect = lower value 0.0547 | locus YJL187C, strain SWE1 (second series), stronger effect = lower value 0.0448 | locus YJR043C, strain POL32, stronger effect = lower value 0.0599 | locus YJR075W, strain HOC1, stronger effect = lower value 0.0593
